Assay: JC-1 mitochondrial signal, unstimulated myeloma cells – cell-based, JC-1 fluorescence, RPMI8226, 24 h, 100 nL compound, profiling panel (AID 1169); note: test concentration not given here
Conditions: JC-1 mitochondrial potential fluorescence, higher = more signal

Structure (SMILES) | z-score
CC(CCN1CCCCc2nc(C)c(C)cc21)=NOC[C@@H](C)[C@H](OCc1ccccc1)C(C)C | 0.0506
COC(=O)CC=C[C@@H](C)[C@@H](C=NO[C@@H]1O[C@H](COC(C)=O)[C@@H](OC(C)=O)[C@H](OC(C)=O)[C@H]1OC(C)=O)OC | 0.128
CO[C@@H]1COC(=O)[C@H](CCSC)NC(=O)CC=C[C@@H](C)COC(=O)CCC[C@H]1C | -0.194
CCCNC(=O)OC[C@H]1O[C@H](CCON=C(C)CCC(=O)OC[C@H]2O[C@H](c3ccccc3)C=C[C@@H]2Oc2ccc(OC)cc2)C=C[C@@H]1Oc1ccc(OC)cc1 | 0.625
CCN1C(=O)[C@@H]2[C@H]3C(=CC[C@@H]2C1=O)C1(OCCCO1)[C@H]1O[C@H]1[C@H]3O | -1.04
O=C1[C@H]2[C@H]3[C@H](O)[C@H](O)CC(=NOC[C@@H](O)COCc4ccco4)[C@H]3CC[C@H]2C(=O)N1Cc1ccccc1 | 0.714
CO[C@H]1COC(=O)[C@@H](C)COC(=O)[C@H](C)NC(=O)CC=C[C@H]1C | -0.693
C[C@H]1COC(=O)[C@@H]2CCCN2C(=O)[C@@H](C)COC(=O)[C@H](Cc2ccccc2)NC1=O | -0.287
COC(=O)CC=C[C@@H](C)[C@H](OCc1cccc(-c2ccccc2)c1)C1CCCCC1 | -0.165
C=CC[C@@H]1C=C[C@H](ON=C(C)CCC(=O)OC[C@H]2O[C@H](C#Cc3ccccc3)C=C[C@@H]2Oc2ccc(C)cc2)[C@@H](CO)O1 | -0.759
CON=C[C@@H](NS(=O)(=O)c1ccc(C)cc1)[C@H](C)C=CCC(=O)OC | -0.0325
CO[C@@H]1COC(=O)CC=C[C@H](C)[C@H](OC)COC(=O)[C@H](C)NC(=O)CC=C[C@H]1C | 0.403
CC(CCC(=O)OC[C@H]1O[C@H](C#Cc2ccccc2)C=C[C@@H]1Oc1ccc(C)cc1)=NO[C@H](C)c1cn([C@H](CO)Cc2ccccc2)nn1 | -0.712
CCOC(=O)[C@H](Cc1ccccc1)NC(=O)CCC1CC(OC(=O)NCc2cccc3ccccc23)CC2(CCCC(COC(=O)NCC(c3ccccc3)c3ccccc3)O2)O1 (some centres undefined) | -0.107
CC(C)=CCCC(C)=CCON=C1C[C@@H](O)[C@@H](O)[C@@H]2[C@@H]3C(=O)N(C[C@@H]4CCCO4)C(=O)[C@@H]3CC[C@H]12 | 0.569
COC(=O)[C@H]1O[C@@H](c2c(OC)c(OC)c(C)c(OC)c2OC)[C@H](C)[C@@H](O)[C@H]1C | -0.398
COc1ccc(O[C@H]2C=C[C@@H](c3ccccc3)O[C@@H]2COC(=O)CCC(C)=NOC[C@@H](O)[C@H]2O[C@@H]3OC(C)(C)O[C@@H]3[C@H]2O)cc1 | -0.299
CCOC(=O)[C@H](CC(C)C)NC(=O)CCC1CC(OC(=O)NCCc2ccc(F)cc2)CC2(CCCC(COC(=O)NCC3CCCCC3)O2)O1 (some centres undefined) | -0.168
CC(C)=CCCC(C)=CCON=C1C[C@@H](O)[C@@H](O)[C@@H]2[C@@H]3C(=O)N(C4CCCCC4)C(=O)[C@@H]3CC[C@@H]12 | -0.258
COC(=O)CC=C[C@@H](C)[C@@H](C=NOC[C@H]1O[C@H](c2ccccc2)C=C[C@@H]1Oc1ccc(OC)cc1)NS(=O)(=O)c1ccc(C)cc1 | 0.689
CCc1cc2c(nc1CC)CCN(CCC(C)=NO[C@H](C)c1cn([C@@H]3COC[C@H]3O)nn1)C2 | -0.121
CCOC(=O)NN=C1C[C@@H](O)[C@@H](O)[C@@H]2[C@@H]3C(=O)N(Cc4ccc5c(c4)OCO5)C(=O)[C@@H]3CC[C@H]12 | 0.386
CO[C@H]1COC(=O)CC=C[C@H](C)[C@@H](OC)COC(=O)[C@@H](C)NC(=O)CC=C[C@@H]1C | -0.244
CO[C@@H]1COC(=O)CC=C[C@@H](C)[C@@H]2C=C[C@H](O)[C@@H](COC(=O)CC=C[C@H]1C)O2 | -0.31
CCOC(=O)[C@H](CC(C)C)NC(=O)CCC1CC(OC(=O)NCCc2ccc(F)cc2)CC2(CCCC(COC(=O)NCCc3ccccc3OC)O2)O1 (some centres undefined) | -0.106
CCCNC(=O)OC[C@H]1O[C@H](CCON=C(C)CCN2CCCc3nc(C)c(C)cc32)C=C[C@@H]1Oc1ccc(OC)cc1 | 0.455
CCC(=O)[C@@]1(O)C(=O)N2C(=C3C(=O)OCC[C@@H]31)N(Cc1ccccc1)C(C)=C(C(=O)OC)[C@H]2c1ccccc1 | -0.179
CC(C)(C)N1C(=O)[C@H]2[C@H]3[C@H](O)C=CC(=O)[C@@H]3CC[C@H]2C1=O | -0.0172
CC(CCN1CCCc2nc(C)c(C)cc21)=NO[C@@H](C)c1cc(-c2c(C)cc(C)cc2C)no1 | -0.0137

From PubChem BioAssay
